# According to PubChem BioAssay AID463195 (Sanford-Burnham Center for Chemical Genomics, 2010):
# Hit rate of the full screen: of about 330,000 compounds, about 4,600 (1.4%) were called active.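 How the source made its calls: active means inhibition of 40% or more at the single tested concentration; inactive means the rest.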 This excerpt belongs to a sample that is enriched for actives.
# Experiment: growth inhibitors of isogenic TIM10 control yeast, primary screen, counter-screen for tim10-1 yeast inhibitor project, luminescence, uHTS (AID 463195);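 further: wild-type TIM10 isogenic control strain grown at permissive 25 °C; 0% = DMSO yeast wells and 100% = minimal medium wells without yeast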
# Conditions: S. cerevisiae TIM10 strain growth, BacTiter-Glo luminescence, 24 h; at 10 µM; stronger effect = higher value
row,SMILES,inhibition
1,COc1c(N2CCN(C(=S)Nc3ccccc3F)C(C)C2)c(F)cc2c(=O)c(C(=O)O)cn(C3CC3)c12 (stereo not drawn),2.41% (inactive)
2,C=CCNC(=O)COC(=O)CNC(=O)c1cc(Cl)cc([N+](=O)[O-])c1,-0.359% (inactive)
3,CCn1c(/C=C/c2ccc([N+](=O)[O-])o2)nc2ccccc2c1=O,49.9% (active)
4,Cc1cccc(/C(N)=N/OC(=O)c2ccccc2Cl)c1,71.3% (active)
5,CCc1c(C)[nH]c(=S)c(C#N)c1C,3.94% (inactive)
6,O=C(CSc1nncs1)NC1CCCc2ccccc21 (stereo not drawn),-4.46% (inactive)
7,CCOC(=O)c1ccc2[nH]c3c(c2c1)CCCC3NC=O (stereo not drawn),16.6% (inactive)
8,COCCn1c(C)cc(C(=O)COC(=O)/C=C/c2cccc(OC)c2)c1C,17.6% (inactive)
9,N#Cc1ccc(C(=O)Nc2nc(-c3cccs3)c(C(=O)C(F)(F)F)s2)cc1,9.92% (inactive)
10,S=C(NCc1ccc(Cl)cc1)NC12CC3CC(CC(C3)C1)C2,61.1% (active)
11,Cc1ccc(NNC(=O)c2c(F)cccc2Cl)cc1Cl,11.3% (inactive)
12,CC(=O)Nc1ccc(N2C(=O)C3C4C=CC(CC4)C3C2=O)cc1 (stereo not drawn),3.72% (inactive)
13,C[C@H](NC(=O)OC(C)(C)C)c1nnc(SCC(=O)Nc2ccc(Br)cc2)o1,9.84% (inactive)
14,CCOc1ccccc1Oc1cn[nH]c1-c1ccc(OC)cc1O,-79.8% (inactive)
15,CCc1cc2cc(OC)ccc2nc1SCC(=O)Nc1cc(OC)c(OC)cc1C(=O)O,11.1% (inactive)
16,CN(CC(=O)Nc1ccc(Cl)cc1)C(=O)CNC(=O)c1ccc2ccccc2c1,-7.81% (inactive)
17,CC(Oc1cccc(NC(=O)c2cccs2)c1)C(=O)c1ccccc1 (stereo not drawn),8.87% (inactive)
18,COc1cc(/C=N/NC(=O)CCc2n[nH]c(=O)[nH]c2=O)ccc1O,5.01% (inactive)
19,Cc1cc(OCCCC(=O)NCCN2C(=O)S/C(=C\c3cccnc3)C2=O)ccc1Cl,38.4% (inactive)
20,Fc1ccc(/C=N/n2c(COc3ccccc3)n[nH]c2=S)cc1,40.9% (active)
21,Cc1ccccc1OCC(=O)Nc1ccc2c(c1)ncn2C,2.51% (inactive)
22,CC(=O)c1ccc(NC(=S)N(Cc2ccccc2)C(C)C2CC2)cc1 (stereo not drawn),12.5% (inactive)
23,CC(C)CCNC(=O)C1CCC(CNc2c(N3CCC(C)CC3)c(=O)c2=O)CC1 (stereo not drawn),2.16% (inactive)
24,O=C1Cc2cc(S(=O)(=O)Nc3cccc(F)c3)ccc2N1,-1.95% (inactive)

row,SMILES,inhibition
1,CCOC(=O)c1sc2nc(C)nc(Nc3ccc(OC)c(OC)c3)c2c1C,-3.77% (inactive)
2,O=C1CCN(C(=O)Nc2ccccc2)N1,-12.2% (inactive)
3,O=C(N/N=C/c1cccnc1)c1ccc(NC(=O)c2ccc(F)cc2)cc1,-13.1% (inactive)
4,Cc1cc(C)n(-c2nc(SCC(=O)N3CCCC3)c3c4c(sc3n2)CCCC4)n1,47.4% (active)
5,COc1cc(/C=N/n2c(C)n[nH]c2=S)ccc1OCc1ccccc1,8.61% (inactive)
6,Cc1cc(OC(=O)c2c(Cl)cccc2Cl)nc(C)n1,-1.42% (inactive)
7,Cc1c(C)c(C)c(S(=O)(=O)NCCc2ccccn2)c(C)c1C,7.03% (inactive)
8,Cn1c(CC2Sc3ccccc3NC2=O)nnc1SCC(=O)c1ccc(Cl)cc1 (stereo not drawn),2.41% (inactive)
9,CC1=C(C(N)=O)C(c2ccc3c(c2)OCO3)n2nc(-c3cccc(C)c3)nc2N1 (stereo not drawn),2.9% (inactive)
10,CCOC(=O)C1Sc2[nH]c(=O)sc2C(c2ccc(Cl)cc2)C1C(=O)OCC (stereo not drawn),44.2% (active)
11,Oc1ccccc1-c1cc(-c2ccc(Cl)cc2)n[nH]1,53.8% (active)
12,Cc1cc2cc(CNC(=O)c3ccc(S(=O)(=O)N4CCOCC4)cc3)ccc2[nH]1,7.18% (inactive)
13,O=C(Nc1ccc(Br)cn1)c1ccc([N+](=O)[O-])o1,57.3% (active)
14,CC(C)(C)N(CC#CCC(O)(c1ccccc1)C1CCCC1)CCO (stereo not drawn),0.266% (inactive)
15,CSC1=N/C(=C\C=C\c2cccs2)C(=O)S1,46.2% (active)
16,OCC1(Cc2ccccc2C(F)(F)F)CCN(Cc2cccc3cnccc23)CC1,-41.2% (inactive)
17,Cc1ccc(C)c(OCCC(=O)OCC(=O)N2CCN(c3ccccc3)CC2)c1,5.69% (inactive)
18,COc1ccc(-c2cc(-c3ccc(N)cc3)nc(N)c2C#N)cc1OC,41% (active)
19,CC(OC(=O)c1ccc(S(=O)(=O)N2CCOCC2)cc1)c1ccccc1 (stereo not drawn),10.1% (inactive)
20,O=C(Nc1ccc2oc(-c3ccc4ccccc4c3)nc2c1)c1cccs1,0.529% (inactive)
21,CC(=O)C1=C(O)C(=O)N(c2cccnc2)C1c1ccc([N+](=O)[O-])cc1 (stereo not drawn),-3.83% (inactive)
22,O=C(COC(=O)c1ccc(Cl)nc1)NCc1cccs1,7.82% (inactive)
23,Cc1cccc(NC(=O)CN2CCN(C(=O)C3CCN(C(=O)/C=C/c4ccccc4)CC3)CC2)c1C,8.87% (inactive)
24,O=C1OCCN1C(=O)[C@H]1[C@H](c2ccccc2)C(c2ccc(F)cc2)=NN1c1ccccc1,13.6% (inactive)

row,SMILES,inhibition
1,Cc1cccc(NC(=S)NCCN(C2CCCCC2)C2CCCC2)c1,11.8% (inactive)
2,COCCn1c(CN2CCC(Cc3ccccc3)CC2)nc2c1c(=O)n(C)c(=O)n2C,-0.058% (inactive)
3,O=C(O)CCCC(=O)N1N=C(c2ccco2)CC1c1ccco1 (stereo not drawn),-11.4% (inactive)
4,NC(=O)c1cc(S(=O)(=O)N2CCCC2)ccc1OCc1ccc(F)cc1,-5.53% (inactive)
5,O=C(NCc1ccccc1)c1ccc(CNc2c(N3CCCC3)c(=O)c2=O)cc1,2.83% (inactive)
6,CCCCn1c(N)c(N(CCOC)C(=O)c2cccc(S(=O)(=O)N3CCCCC3)c2)c(=O)[nH]c1=O,-2.98% (inactive)
7,O=C(NCCc1c[nH]c2ccccc12)c1cccc(Br)c1,4.34% (inactive)
8,COc1cc(NC(=O)c2ccc3c(c2)OCO3)ccc1NC(=O)c1cccs1,11% (inactive)
9,O=C(Nc1ccc(C(F)(F)F)cc1)c1cccc(-n2cnnn2)c1,93% (active)
10,O=c1oc(-c2ccccc2NS(=O)(=O)c2ccc(Cl)cc2)nc2ccccc12,59.4% (active)
11,Cc1ccc(-c2cn3cc([N+](=O)[O-])ccc3n2)cc1,-29.9% (inactive)
12,O=C(Nc1cccc(-n2cnnn2)c1)c1cccnc1,5.34% (inactive)
13,Cc1ccc(-c2noc(C3CCCN(C(=O)c4cccc(Cl)c4)C3)n2)o1 (stereo not drawn),-12.1% (inactive)
14,O=C(COC(=O)C1CCCO1)Nc1nc(-c2ccc(F)cc2)cs1 (stereo not drawn),2.65% (inactive)
15,COc1cccc(-n2cc3c(c2-c2ccccc2)c(=O)n(C)c(=O)n3C)c1,-0.343% (inactive)
16,Cc1cccc(N(C(=O)c2ccc(CN3CCOCC3)o2)C(C(=O)NC2CCCCC2)c2ccc(F)cc2)c1 (stereo not drawn),-2.65% (inactive)
17,Cc1ccc(NC(=O)COC(=O)CN2CCCCCC2=O)c(C)c1,7.63% (inactive)
18,O=C(Oc1c(-c2ccco2)oc2ccccc2c1=O)c1cccnc1,63.5% (active)
19,CCn1c(CSCc2c(Cl)cccc2Cl)n[nH]c1=S,53.7% (active)
20,Cc1cccc(N=Nc2c(O)[nH]c3ccc(F)cc23)c1,45% (active)
21,Cc1c(NC(=O)C(C)OC(=O)c2c3c(nc4ccccc24)CCC(C)C3)c(=O)n(-c2ccccc2)n1C (stereo not drawn),-6.65% (inactive)
22,CN1C(=O)/C(=N/OC(=O)c2ccccc2Br)c2ccccc21,68.9% (active)
23,O=C(CN1CCN(S(=O)(=O)c2ccc(F)cc2)CC1)NC1CC1,0.605% (inactive)
24,S=C(NCC1COc2ccccc2O1)Nc1ccc(Br)cc1 (stereo not drawn),-1.91% (inactive)

row,SMILES,inhibition
1,CCN(CC)CCN(C(=O)c1ccc(N2C(=O)CCC2=O)cc1)c1nc2cc3c(cc2s1)OCO3,-10.9% (inactive)
2,CC1CN(C(=O)c2ccc([N+](=O)[O-])s2)CC(C)O1 (stereo not drawn),6.54% (inactive)
3,Cc1ccc(-c2ccnc3nc(Sc4ncc(C(F)(F)F)cc4Cl)nn23)cc1,42.2% (active)
4,O=C(Nc1nnc(SCc2c(Cl)cccc2Cl)s1)C1CCCO1 (stereo not drawn),43% (active)
5,Cc1ccc(OCc2n[nH]c(=S)n2-c2ccccc2)cc1,16.5% (inactive)
6,CCN(C(=O)COc1ccc(C(=O)c2ccccc2)cc1)c1ccccc1,16.5% (inactive)
7,Oc1cccc2ccc(/C=C/c3ccc(Br)s3)nc12,15.2% (inactive)
8,CC(=O)Nc1ccc(S(=O)(=O)NCC(=O)OCc2cc(=O)oc3ccc4ccccc4c23)cc1,6.88% (inactive)
9,O=C1C=CC(=O)N1c1ccc(N2CCCCC2)cc1,73.2% (active)
10,CN(/N=C/c1ccccc1)C(=S)c1ccccc1,-6.07% (inactive)
11,O=C1Nc2ccc([N+](=O)[O-])cc2C1=Nc1cccc(CO)c1,8.6% (inactive)
12,c1ccc(-c2ccnc3nc(-n4cccc4)nn23)cc1,14.7% (inactive)
13,Cc1cccc([C@@H]2[C@@H]3C(=O)N(Cc4ccccc4)C(=O)[C@@H]3[C@]3(C)C(=O)N(c4ccc(Br)cc4)C(=O)N23)c1,4.22% (inactive)
14,Cc1ccc(Nc2nc(-c3ccc(O)cc3O)cs2)nc1,11.7% (inactive)
15,O=C(Nc1ccc(O)cc1)c1ccc(NC(=O)c2ccco2)cc1,-7.64% (inactive)
16,O=C1N[C@H](Cc2c[nH]c3ccccc23)COC(=O)[C@H](Cc2ccc(F)cc2)C/C=C\C[C@H]1CC(=O)N(CCO)Cc1ccccc1,-8.49% (inactive)
17,CC1CCN(C(=O)c2cc3nc(C4CC4)cc(C(F)(F)F)n3n2)CC1,16.4% (inactive)
18,C=CCNC(=S)NNC(=O)c1ccc(Br)o1,-5.99% (inactive)
19,CC1CC(=O)Nc2ccccc2N1S(=O)(=O)c1cccs1 (stereo not drawn),5.91% (inactive)
20,COc1ccccc1Oc1ccc(N2CC(C(=O)OCC(=O)c3ccc(F)cc3)CC2=O)cc1 (stereo not drawn),19.9% (inactive)
21,CC(C)c1ccc(NC(=O)COC(=O)c2ccc(CN3CCCC3=O)cc2)cc1,1.1% (inactive)
